Key:
Format in all cases: functional
Plasmodium falciparum [1] = experiment: GSK_TCMDC: Inhibition of Plasmodium falciparum 3D7 in whole red blood cells, using parasite LDH activity as an index of growth. Test compounds present at 2uM
Plasmodium falciparum [2] = experiment: GSK_TCMDC: Inhibition of Plasmodium falciparum Dd2 in whole red blood cells, using parasite LDH activity as an index of growth. Test compounds present at 2uM
HepG2 = experiment: GSK_TCMDC: Percent inhibition of human HepG2 cell line. Test compounds present at 10uM.

Row | Structure (SMILES) | Inhibition (Plasmodium falciparum [1]) [%] | Inhibition (Plasmodium falciparum [2]) [%] | Inhibition (HepG2) [%]
1 | COc1cccc(CN2CCCN(Cc3cccc(NC(=O)c4ccc(-c5ccccc5)cc4)c3)CC2)c1.O=C(O)C(F)(F)F | 86 | 8 | 35
2 | CCN(CCNC(=O)Cn1c(C)cc2cc([N+](=O)[O-])ccc21)c1cccc(C)c1 | 97 | 95 | 0
3 | O=C(c1ccc([N+](=O)[O-])o1)N1CCC(Cc2ccc(C(F)(F)F)cc2)CC1 | 100 | 99 | 38
4 | Cn1cnc(CCNC(=O)c2ccc(-c3cccc(-c4nc5cc(F)ccc5[nH]4)c3)cc2)c1 | 100 | 24 | 23
5 | O=S(=O)(c1cccc(Br)c1)N1CCCCC(c2ccc(C(F)(F)F)cc2)=N1 | 91 | 92 | 30
6 | COc1ccc(CN2CCC(NCc3ccc(C(F)(F)F)cc3)CC2)cc1.O=C(O)C(F)(F)F | 97 | 0 | 37
7 | Cl.OC(CNCCCCCCNCC(O)c1ccc(Cl)c(Cl)c1)c1ccc(Cl)c(Cl)c1 (centres undefined) | 90 | 17 | 99
8 | Cc1c(Cc2ccccc2Br)cnc2nc(N)nc(N)c12.Cl | 88 | 97 | 67
9 | Cl.c1ccc(C(c2cccs2)N2CCN(Cc3ccc(OCCCN4CCCCC4)cc3)CC2)cc1 (centres undefined) | 91 | 14 | 41
10 | CCN1CCC(N(Cc2ccc(-c3ccc(C(F)(F)F)cc3)cc2)C(=O)Cn2nc(C)c(=O)cc2SCc2ccc(F)cc2)CC1.O=C(O)C(O)C(O)C(=O)O | 94 | 94 | 77
11 | CS(=O)(=O)CCNCc1nc(-c2ccc3c(=O)[nH]cnc3c2)cs1 | 86 | 96 | 81
12 | O=C(NCC1CCN(CCN2CCC(c3cn(CCO)c4ccccc34)CC2)CC1)c1ccc(-c2ccc(C(F)(F)F)cc2)cc1 | 100 | 100 | 100
13 | O=c1cc(NCCCCNCc2cccc(C(F)(F)F)c2)[nH]c2ccccc12 | 94 | 34 | 13
14 | O=C(NCCCCN1CCC(c2ccc3c(c2OCc2ccccn2)CCCC3)CC1)c1ccc(NC(=O)c2ccc(Cl)cc2)cc1 | 100 | 70 | 31
15 | CC1=C(C(=O)OCCOCc2ccccc2)C(c2ccccc2C(F)(F)F)C(C(=O)OCCOCc2ccccc2)=C(C)N1 | 89 | 87 | 0
16 | Cc1cc(N[C@@H](Cc2ccccc2)C(=O)NCCOc2ccccc2)nc(NCCc2ccccc2)n1.O=C(O)C(F)(F)F | 100 | 68 | 12
17 | C=CCn1c(=N)c(C(=O)NC2CCCCC2)cc2c(=O)n3cccc(C)c3nc21 | 92 | 58 | 0
18 | Cc1noc(C)c1-c1cccc(CNCc2ccc(-c3cccc(-c4nc5cccc(C)c5[nH]4)c3)cc2)c1.O=C(O)C(F)(F)F | 100 | 94 | 24
19 | Nc1c(Cl)cc(C(O)CNCCCCCCCCCc2ccccn2)cc1Cl (centres undefined) | 98 | 83 | 9
20 | COc1ccc(CCC(C)(C)NCC(O)c2cccc(C(F)(F)F)c2)cc1 (centres undefined) | 99 | 98 | 26
21 | O=C(C=Cc1ccc(Cl)c(Cl)c1)NCCCCCN1CCCC(CCCNC(=O)/C=C/c2ccccc2)C1 (centres undefined) | 98 | 12 | 92
22 | CCCCCC(C)N/C(=N/c1ccccc1Br)Nc1ccc(C#N)cc1O (centres undefined) | 98 | 95 | 2
23 | NC1CCN(Cc2ccc(-c3cccc(-c4nc5ccccc5[nH]4)c3)cc2)C1.O=C(O)C(F)(F)F (centres undefined) | 98 | 0 | 19
24 | NCCCNc1nccc(N2CCc3ncnc(Nc4ccc(OCc5cccc(F)c5)c(Cl)c4)c3C2)n1 | 98 | 93 | 18
25 | CN(C)CCNC(=O)c1cccc(-c2cnc3ccc(NCc4ccc(Cl)c(Cl)c4)nn23)c1 | 100 | 53 | 31
26 | O=S(=O)(c1c(Cl)cc(Cl)cc1Cl)N1CCCCC(c2ccc(Cl)cc2)=N1 | 95 | 93 | 11
27 | CN1CCN(Cc2cccc(Nc3nccc(Nc4ccc(Oc5ccccc5)cc4)n3)c2)CC1 | 97 | 80 | 30
28 | CC1CN(Cc2ccccc2)CCN1c1ccc(NC(=O)c2ccc(F)cc2)cc1.O=C(O)C(F)(F)F (centres undefined) | 87 | 89 | 0
